CYP2C9 act = CYP2C9 (human) activation. activation factor at 5 µM. P11712. 1.4% of 96,000 active. recombinant CYP2C9, luciferin-H conversion, luminescence; hits give high values; factor 1 = untreated enzyme, 0 = blocked. AID 1024;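 active means activation factor of 2 or more for CYP2C9 at a 5 µM dose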;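 further: 0 = sulfaphenazole-blocked wells and 1 = vehicle-only wells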
CYP2C9 inhib = blocks human cytochrome P450 2C9. P11712. CYP2C9 Supersomes, luciferin-H conversion, luminescence. inhibition, % at 5 µM. 20% of 96,000 active;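 active means blocking of liver enzyme CYP2C9 beyond about 50% at 5 µM, limit read from the data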
CYP2C19 inhib = human CYP2C19 inhibition; CYP2C19 Supersomes, luciferin-H EGE luminescence, 30 min; inhibition, % at 5 µM; 21% of 96,000 active;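 active means CYP2C19 inhibition above a set limit at 5 µM in the primary screen, cut at about 50% in these data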;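 further: plate controls were negative control wells for no effect and 2.5 mM tranylcypromine positive control for full effect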
PLAP act = human PLAP activation; purified PLAP enzyme, luminescent substrate read-out; hits give high values; activation fold at 20 µM; 1.2% of 96,000 active; in the data active means activation fold above about 2
Target sequence (P05187 whole entry, looked up): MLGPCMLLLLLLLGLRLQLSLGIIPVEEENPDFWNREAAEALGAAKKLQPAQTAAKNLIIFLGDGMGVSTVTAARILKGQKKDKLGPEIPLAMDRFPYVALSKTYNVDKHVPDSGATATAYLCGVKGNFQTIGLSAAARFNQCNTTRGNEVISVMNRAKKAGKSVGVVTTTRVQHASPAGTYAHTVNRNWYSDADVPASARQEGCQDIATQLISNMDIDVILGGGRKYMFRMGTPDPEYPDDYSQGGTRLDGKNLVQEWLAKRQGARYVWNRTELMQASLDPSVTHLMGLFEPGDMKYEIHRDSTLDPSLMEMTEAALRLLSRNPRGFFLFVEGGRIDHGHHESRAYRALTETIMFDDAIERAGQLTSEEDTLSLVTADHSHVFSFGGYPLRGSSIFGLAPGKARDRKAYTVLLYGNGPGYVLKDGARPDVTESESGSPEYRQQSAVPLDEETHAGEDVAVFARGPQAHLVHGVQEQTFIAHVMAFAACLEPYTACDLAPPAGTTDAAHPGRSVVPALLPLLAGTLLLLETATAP
CYP2C19 act = activators of human cytochrome P450 2C19; recombinant CYP2C19, luciferin-H EGE luminescence; hits give high values; 0 = fully inhibited enzyme, 1 = untreated enzyme; activation factor at 5 µM; 96,000 tested, under 10 active; AID 1025;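 active means activation factor of at least 2 at 5 µM in the primary screen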;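 further: 0 = wells with 2.5 mM tranylcypromine and 1 = vehicle-only wells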
Numbers without * were called inactive. In the library only some 31% were active in any assay of this set; here they are far more common.

SMILES	CYP2C9 act	CYP2C9 inhib	CYP2C19 inhib	PLAP act	CYP2C19 act
CCCc1cc(C(N)=O)c(NC(=O)c2cc(C)on2)s1	0.4	63.8*	18.2	1.2	0.8
O=C(c1ccc(Cl)cc1)C1C2C(=O)N(c3ccccc3)C(=O)C2C2CCCN21 (centres undefined)	0.2	78.5*	78.9*	1.5	0.2
O=C(Cn1c(-c2ccccc2)noc1=O)Nc1ccc(N2CCCCCC2)cc1	1	1.9	-10.1	1.1	1.1
C=CCn1c(SCC(=O)Nc2sc(C)c(C)c2C(=O)OCC)nnc1-c1sc(N)nc1C	0.4	61.8*	59.9*	0.9	0.4
Cc1ccc(-n2ncc(-c3nnc(SCC(=O)NC4CCCC4)o3)c2N)cc1C	0.6	39.9	11.9	1	0.9
COc1ccc(N(CC(=O)NCc2ccco2)S(C)(=O)=O)cc1Cl	1.2	-20.1	66.2*	1.4	0.3
COc1ccc(-c2ccnc(-c3ccc(OCCCF)cc3)n2)cc1	0.5	51.2*	20.0	1	0.8
CCc1cc(-c2[nH]ncc2-c2ccc3c(c2)OCO3)c(O)cc1O	0	98.6*	99.6*	2.5*	0
CN1CCN(S(=O)(=O)c2ccc3ccccc3c2)CC1	2.5*	-145.6	7.5	0.9	0.9
CCC(C)NC(=O)CSc1nc2n[nH]c(C)c2c(=N)n1-c1ccc(OC)cc1 (centres undefined)	1	-4.4	5.4	1.1	0.9
Cc1ccc2c(c1)NC(=O)C(CC(=O)NCCN(CC(C)C)CC(C)C)O2 (centres undefined)	0.5	51.3*	4.5	1.2	1
Cc1c(Cl)cccc1NC(=O)CSc1nnc(CCNC(=O)OC(C)(C)C)o1	0.3	68.1*	78.3*	1.7	0.2
C1=Nc2c(Nc3ccccc3)ncnc2Oc2ccccc21	0.4	61.9*	54.0*	0.8	0.5
COCCNC(=O)c1onc(CSc2ccc(Cl)cc2)c1C(=O)O	0.8	22.8	43.2	1	0.6
O=C(O)CSc1nnc(CNc2cccc(C(F)(F)F)c2)n1Cc1ccco1	1.2	-24.7	-24.4	1.4	1.2
COCCn1c(SCC(=O)Nc2cc(C)cc(C)c2)nnc1C(C)C	0.8	21.2	60.7*	1.4	0.4
O=C(NCc1ccccn1)C1CCN(S(=O)(=O)c2cnc[nH]2)CC1	1.1	-6.2	-12.8	1.1	1.1
Cc1ccc2nc(NC(=O)CCNS(=O)(=O)c3ccc(Br)s3)sc2c1	0.6	43.9	49.9	1.1	0.5
CC(=O)Nc1ccc(N2S(=O)(=O)c3ccccc3S2(=O)=O)cc1	2.3*	-132.8	10.7	0.9	0.9
CCn1c(=O)cc(OCC(=O)NC(C)c2ccc3c(c2)OCCO3)c2ccccc21 (centres undefined)	0.8	15.7	9.9	1.6	0.9
COc1ccc(-c2cc(C(=O)N3CCN(c4ccccn4)CC3)c3ccccc3n2)cc1	0.2	76.9*	58.6*	1	0.4
O=C(NC1CCCc2ccccc21)C1CCN(S(=O)(=O)c2cccc3nonc23)CC1 (centres undefined)	1.6	-55.3	7.1	0.8	0.9
O=C(NCc1cccnc1)C1CCN(S(=O)(=O)N2CCC3(CC2)OCCO3)CC1	1.1	-6.4	-11.8	0.9	1.1
O=C(Nc1ccc2c(c1)C(=O)N(CC1CCCO1)C2=O)c1cccc(Br)c1 (centres undefined)	0.7	26.0	17.0	0.9	0.8
CCOC(=O)C(NC(=O)c1ccc(Cl)cc1Cl)(Nc1ccc(C)cc1)C(F)(F)F (centres undefined)	0.9	14.7	91.0*	0.8	0.1
SMILES	CYP2C9 act	CYP2C9 inhib	CYP2C19 inhib	PLAP act	CYP2C19 act
O=C(c1cn(-c2ccccc2)nc1-c1cccs1)N1CCN(c2ccccn2)CC1	0	99.6*	95.5*	1.6	0
Cc1cc(Oc2ccccc2)nc(-c2ccccc2O)n1	1	1.2	-0.6	0.8	1
CCOc1ccc2ccccc2c1C(=O)N1CCOCC1	0.9	6.4	16.0	1.1	0.8
Cc1cc(C)n(-c2nc3ccccc3c(=O)n2OCc2ccc(Cl)cc2)n1	0.7	26.5	97.6*	1.1	0
CC(C)Cn1c(-c2csc3ccccc23)n[nH]c1=S	0.7	33.5	77.6*	1.1	0.2
CCOC(=O)c1sc2nc(N3CCOCC3)c3c(c2c1N)CCN(C)C3	0.9	11.7	6.6	1	0.9
O=C(CNC1CCCCCC1)Nc1ccccc1N1CCCCC1	0.8	23.5	56.6*	1.2	0.4
CCn1ncc([N+](=O)[O-])c1C(=O)N1CCCC1	1.1	-12.6	-22.4	0.9	1.2
CCN(CC)CCN1C(=O)c2ccccc2NC1c1cccc(F)c1 (centres undefined)	1.2	-15.4	0.4	1	1
Cc1cccc(N2CCN(C(=O)C3CCN(S(=O)(=O)c4cccc5cccnc45)CC3)CC2C)c1 (centres undefined)	1.3	-31.5	85.2*	1.4	0.1
COc1cc(NS(=O)(=O)c2ccc(F)cc2)c(OC)cc1NC(C)=O	0.3	66.9*	99.0*	1.1	0
Cc1ccc(C)c(N(C)S(=O)(=O)c2cccc3nsnc23)c1	2.3*	-131.8	43.6	0.9	0.6
CCC(C)Oc1cccc(OCCCCN2C(=O)NC(C)(C)C2=O)c1 (centres undefined)	0.4	59.2*	72.4*	1.4	0.3
CCOc1cccc(OCCOCCN2CCCC2)c1	1.1	-11.2	-1.7	1.1	1
Oc1ccccc1-c1cc(-c2ccc3c(c2)OCCO3)n[nH]1	0.7	26.8	21.1	1.9	0.8
Cc1ccc(/C(O)=C2\C(=O)C(=O)N(CC(C)O)C2c2cccc(F)c2)cc1 (centres undefined)	1	-3.6	-21.4	1.4	1.2
Cc1nn(C(=O)c2cccs2)c(C)c1CN1C(=O)c2ccccc2C1=O	0.6	39.2	28.3	0.8	0.7
O=C(CSCc1ccc(Cl)cc1)N/N=C/c1ccc(Cl)cc1Cl	0.7	29.4	6.3	0.9	0.9
O=C(NCC1CCCO1)c1onc(CSc2ccccc2F)c1C(=O)O (centres undefined)	0.8	19.2	18.5	0.9	0.8
COC(=O)c1cc(C(=O)OC)cc(S(=O)(=O)Nc2ccc(Cl)c(N)c2)c1	1	2.3	94.3*	0.8	0.1
COc1cc(CNn2cnnc2)ccc1OCC(=O)NC(C)(C)C	1.1	-5.8	-10.9	1	1.1
CN(C)C(=O)N1CCCC(C(=O)NCCc2ccccc2)C1 (centres undefined)	0.9	9.3	22.4	1.1	0.8
Cn1c(SCc2nc(-c3ccc(Cl)cc3)no2)nnc1-c1ccccc1	1.2	-21.9	36.6	1	0.6
CCOC(=O)N1CCN(C(=O)c2cc(-c3ccc(OCC)cc3)nc3ccccc23)CC1	0.2	76.4*	16.2	1.2	0.8
O=C(N=c1nc2ccccn2s1)c1ccccc1	0.6	35.8	76.3*	0.9	0.2
COc1ccc2cc3cc(C(=O)Nc4ccccc4N4CCN(C)CC4)oc3nc2c1	0.7	25.6	61.2*	1.5	0.4
COC(=O)c1ccccc1N(Cc1ccccc1)S(C)(=O)=O	0.7	29.3	78.3*	1.2	0.2
Cc1noc(C)c1C(=O)Nc1sc2c(c1C(N)=O)CCC2	0.8	15.6	10.2	1.2	0.9
